PubChem BioAssay (EPA / NIEHS)
Inconclusive results are not listed. Active and inactive are the calls of the source. How the source made its calls: active means hit-call score of the fitted dose curve at least 0.9, where 1 is the maximum; inconclusive means response in the unintended direction; inactive means score below 0.9.

Tests used:
[1] = TOX21_p53_BLA_p2_viability: Viability Assessment in the Tox21 HCT-116 p53 Agonism Beta-lactamase Assay, Phase 2 (AID 2283591);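 further: actives lower the ATP signal meaning cytotoxicity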
In short: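 Cytotoxicity readout: CellTiter-Glo ATP luminescence, 30 min at room temperature, after the beta-lactamase read. Cells were HCT116 exposed 16 h at 37C to compounds pin-transferred at 217-fold dilution from DMSO stocks.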

[2] = target: Cellular tumor antigen p53 (Homo sapiens) (UniProt P04637); experiment: TOX21_p53_BLA_p2_ratio: Tox21 HCT-116 p53 Agonism Beta-lactamase Assay, Ratio, Phase 2 (AID 2283592)
In short: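 First, HCT116 reporter cells settle for 5 h at 37C. Next, DMSO compound solutions are pinned in (217-fold dilution) and left 16 h. Finally, CCF4-AM substrate is loaded 2 h at room temperature and the 460/530 nm ratio read.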

[3] = TOX21_p53_BLA_p3_viability: Viability Assessment in the Tox21 HCT-116 p53 Agonism Beta-lactamase Assay, Phase 3 (AID 2283593);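 further: cells exposed to compound for 16 h before reading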
In short: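 Cellular ATP was quantified by CellTiter-Glo luminescence, read after 30 min at room temperature. Beforehand, HCT116 cells (4000/well) received compound 5 h post-seeding, 217-fold diluted from DMSO, then incubated 16 h at 37C.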

[4] = target: Cellular tumor antigen p53 (Homo sapiens) (UniProt P04637); experiment: TOX21_p53_BLA_p4_ratio: Tox21 HCT-116 p53 Agonism Beta-lactamase Assay, Ratio, Phase 4 (AID 2283601)
In short: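 Signal is the blue/green (460nm/530nm) ratio of cleaved versus uncleaved CCF4-AM substrate, read after 2 h substrate loading. Cells were HCT116 carrying the p53-responsive beta-lactamase reporter, dosed 16 h at 37C, 5% CO2; CellTiter-Glo measured in parallel.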

[5] = Tanguay_ZF_120hpf_YSE_legacy: (Legacy) Oregon State University Tanguay Lab 120 Hour Post-fertilization zebrafish Assay for Yolk Sac Edema (AID 2283634)
In short: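 Dechorionated Tropical 5D wild-type zebrafish embryos were exposed statically, one per well, from 6 to 120 hpf at 28C in 0.64% DMSO. Yolk sac edema was scored present/absent by brightfield at 120 hpf, and dead embryos were excluded.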

[6] = Tanguay_ZF_120hpf_AXIS_legacy: (Legacy) Oregon State University Tanguay Lab 120 Hour Post-fertilization zebrafish Assay for Body Axis Malformation (AID 2283635)
In short: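 Dechorionated wild-type Tropical 5D zebrafish embryos, one per well, statically exposed from 6 hpf to 120 hpf at 28C in 0.64% DMSO final. Body axis malformation scored present/absent by brightfield microscopy at 120 hpf; dead embryos excluded.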

[7] = Tanguay_ZF_120hpf_EYE_legacy: (Legacy) Oregon State University Tanguay Lab 120 Hour Post-fertilization zebrafish Assay for Eye Malformation (AID 2283636);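 further: binary presence or absence of eye malformation scored by brightfield in 120 hpf larvae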
In short: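 Binary brightfield scoring of eye defects at 120 hpf after static exposure from 6 hpf of single pronase-dechorionated wild-type embryos (28C, 0.64% DMSO). Non-mortality endpoints omitted where embryos died; fit vs DMSO.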

[8] = Tanguay_ZF_120hpf_JAW_legacy: (Legacy) Oregon State University Tanguay Lab 120 Hour Post-fertilization zebrafish Assay for Jaw Malformation (AID 2283638)
In short: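 Dechorionated Tropical 5D wild-type zebrafish embryos, one per well, exposed statically from 6 hpf to 120 hpf at 28C in 0.64% DMSO. Jaw malformation was scored by brightfield microscopy as present or absent. It was not scored in dead embryos.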

[9] = Tanguay_ZF_120hpf_OTIC_legacy: (Legacy) Oregon State University Tanguay Lab 120 Hour Post-fertilization zebrafish Assay for Otic Vesicle Malformation (AID 2283639)
In short: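 Binary scoring of otic vesicle defects at 120 hpf in zebrafish (Tropical 5D) held under static exposure at 28C, sealed and shaded, with final DMSO 0.64%. Embryos dying by 24 or 120 hpf excluded; fitted positively against DMSO.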

[10] = Tanguay_ZF_120hpf_PE_legacy: (Legacy) Oregon State University Tanguay Lab 120 Hour Post-fertilization zebrafish Assay for Pericardial Edema (AID 2283640)
In short: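 Tropical 5D wild-type zebrafish embryos were statically exposed until 120 hpf at 28C, with 0.64% DMSO final. Pericardial edema was scored by brightfield as present or absent; endpoints were not scored in dead embryos.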

[11] = TOX21_p53_BLA_p4_viability: Viability Assessment in the Tox21 HCT-116 p53 Agonism Beta-lactamase Assay, Phase 4 (AID 2283597);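 further: hits lower the luminescence signal meaning cytotoxicity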
In short: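 4000 HCT116 cells per well; 5 h attachment; compounds from DMSO, 217-fold dilution; 16 h at 37C. Then CCF4-AM, 2 h RT, followed by CellTiter-Glo, 30 min RT, luminescence. Decrease = cytotoxicity.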

[12] = Tanguay_ZF_120hpf_MORT_legacy: (Legacy) Oregon State University Tanguay Lab 120 Hour Post-fertilization zebrafish Assay for Mortality (AID 2283633)
In short: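 Dechorionated Tropical 5D wild-type zebrafish embryos, one per well from 6 hpf, static exposure in 0.64% DMSO at 28C until 120 hpf. Mortality scored as binary by brightfield microscopy at 24 and 120 hpf.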

[13] = Tanguay_ZF_120hpf_SNOU_legacy: (Legacy) Oregon State University Tanguay Lab 120 Hour Post-fertilization zebrafish Assay for Snout Malformation (AID 2283637)
In short: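 Binary snout-malformation call at 120 hpf in wild-type 5D embryos, chorion removed by pronase, under static exposure from 6 hpf at 28C (0.64% DMSO). Embryos dying by 24 or 120 hpf excluded.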

[14] = Tanguay_ZF_120hpf_BRAI_legacy: (Legacy) Oregon State University Tanguay Lab 120 Hour Post-fertilization zebrafish Assay for Brain Malformation (AID 2283641)
In short: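 Tropical 5D wild-type zebrafish embryos exposed statically until 120 hpf at 28C, 0.64% DMSO final, sealed and dark. Brain malformation scored present/absent by brightfield at 120 hpf; dead embryos excluded. Trimethyltin chloride 5uM positive control.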

[15] = target: Cellular tumor antigen p53 (Homo sapiens) (UniProt P04637); experiment: TOX21_p53_BLA_p5_ratio: Tox21 HCT-116 p53 Agonism Beta-lactamase Assay, Ratio, Phase 5 (AID 2283599)
In short: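 Beta-lactamase reporter ratio (blue 460 nm over green 530 nm, 405 nm excitation) after 2 h CCF4-AM loading, in HCT-116 cells exposed 16 h at 37 C to compounds pinned at 217-fold dilution. Increases relative to DMSO baseline scored.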

[16] = TOX21_p53_BLA_p5_viability: Viability Assessment in the Tox21 HCT-116 p53 Agonism Beta-lactamase Assay, Phase 5 (AID 2283600)
In short: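 Decreased CellTiter-Glo luminescence denotes lost viability. Exposure: 16 h at 37C, 5% CO2, with compounds from DMSO stocks diluted 217-fold in wells of 4000 cells.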

[17] = Tanguay_ZF_120hpf_SOMI_legacy: (Legacy) Oregon State University Tanguay Lab 120 Hour Post-fertilization zebrafish Assay for Somite Malformation (AID 2283647)
In short: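 Dechorionated Tropical 5D wild-type zebrafish embryos, one per well from 6 hpf, statically exposed at 28C to 120 hpf in 0.64% DMSO; somite malformation scored present/absent by brightfield; trimethyltin 5 uM positive control; dead embryos not scored.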

[18] = ATG_XTT_Cytotoxicity: Cytotoxicity Assessment in the Attagene TRANS-FACTORIAL HepG2 Assay (AID 2283584)
In short: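 HepG2 cells transiently transfected with GAL4-UAS multiple reporter units, dosed 24 h; cytotoxicity read by XTT as loss of signal versus DMSO baseline.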

[19] = target: Cellular tumor antigen p53 (Homo sapiens) (UniProt P04637); experiment: TOX21_p53_BLA_p3_ratio: Tox21 HCT-116 p53 Agonism Beta-lactamase Assay, Ratio, Phase 3 (AID 2283596)
In short: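 Cells were seeded at 4000/well, rested 5 h at 37C, then dosed with DMSO compound solutions (217-fold dilution) for 16 h. CCF4-AM substrate was loaded for 2 h at room temperature, and the 460/530 nm emission ratio was fitted for gain of signal versus DMSO.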

Measured: outcome

Chain of Cellular tumor antigen p53 (Homo sapiens) (P04637 whole entry, looked up): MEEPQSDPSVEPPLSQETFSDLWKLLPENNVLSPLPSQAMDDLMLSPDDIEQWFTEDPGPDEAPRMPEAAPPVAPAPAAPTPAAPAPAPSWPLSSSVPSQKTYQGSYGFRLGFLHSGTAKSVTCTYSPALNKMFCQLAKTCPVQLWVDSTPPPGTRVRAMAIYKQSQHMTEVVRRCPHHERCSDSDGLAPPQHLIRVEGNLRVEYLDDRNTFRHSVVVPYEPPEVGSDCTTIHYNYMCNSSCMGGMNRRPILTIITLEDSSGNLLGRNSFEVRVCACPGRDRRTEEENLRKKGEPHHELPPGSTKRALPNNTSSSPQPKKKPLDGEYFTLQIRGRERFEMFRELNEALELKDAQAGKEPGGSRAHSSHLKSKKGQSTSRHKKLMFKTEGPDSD

CC[C@H]1CC[C@H](NCc2cc3c(cc2OC)[C@H]2C[C@H]2C(=O)N3C)[C@H](c2ccccc2)N1
inactive: [1] | [2] | [3] | [4] | [5] | [6] | [7] | [8] | [9] | [10]

C1N2CN3CN1CN(C2)C3
inactive: [1] | [3] | [11] | [4] | [12] | [5] | [6] | [7] | [13] | [8] | [9] | [10] | [14]

O=C(O)c1cc(N=Nc2ccc(S(=O)(=O)Nc3ccccn3)cc2)ccc1O
inactive: [1] | [3] | [11] | [15] | [16] | [4] | [12] | [5] | [6] | [7] | [8] | [9] | [10] | [17]

CC(C)=CCCC(C)=CC=O
inactive: [18] | [3] | [19] | [11] | [16] | [4] | [5] | [6] | [7] | [8] | [9] | [10] | [14]

C=CC(=C)CCC=C(C)C
inactive: [1] | [19] | [11] | [15] | [16] | [4] | [12] | [5] | [6] | [7] | [13] | [8] | [9] | [10] | [14] | [17]
